The text below walks through data of paper PMC4336329 (PLoS ONE, 2015).

Hit rate of the full screen: of about 310,000 compounds, about 14,000 (4.5%) showed an effect of 50% or more. The effect is printed as a negative number. Shown is part of a subset that was picked to be rich in strong results.
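Further: peak tail current of the secondary pulse compared with the same well before compound.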

In this test the target is human ether-à-go-go-related gene (hERG) potassium channel (human, UniProt Q12809). Nature of the test: primary screen, population patch clamp on CHO cells stably expressing hERG; higher = less effect of the substance.
human ether-à-go-go-related gene (hERG) potassium channel, sequence (Q12809 whole entry, looked up): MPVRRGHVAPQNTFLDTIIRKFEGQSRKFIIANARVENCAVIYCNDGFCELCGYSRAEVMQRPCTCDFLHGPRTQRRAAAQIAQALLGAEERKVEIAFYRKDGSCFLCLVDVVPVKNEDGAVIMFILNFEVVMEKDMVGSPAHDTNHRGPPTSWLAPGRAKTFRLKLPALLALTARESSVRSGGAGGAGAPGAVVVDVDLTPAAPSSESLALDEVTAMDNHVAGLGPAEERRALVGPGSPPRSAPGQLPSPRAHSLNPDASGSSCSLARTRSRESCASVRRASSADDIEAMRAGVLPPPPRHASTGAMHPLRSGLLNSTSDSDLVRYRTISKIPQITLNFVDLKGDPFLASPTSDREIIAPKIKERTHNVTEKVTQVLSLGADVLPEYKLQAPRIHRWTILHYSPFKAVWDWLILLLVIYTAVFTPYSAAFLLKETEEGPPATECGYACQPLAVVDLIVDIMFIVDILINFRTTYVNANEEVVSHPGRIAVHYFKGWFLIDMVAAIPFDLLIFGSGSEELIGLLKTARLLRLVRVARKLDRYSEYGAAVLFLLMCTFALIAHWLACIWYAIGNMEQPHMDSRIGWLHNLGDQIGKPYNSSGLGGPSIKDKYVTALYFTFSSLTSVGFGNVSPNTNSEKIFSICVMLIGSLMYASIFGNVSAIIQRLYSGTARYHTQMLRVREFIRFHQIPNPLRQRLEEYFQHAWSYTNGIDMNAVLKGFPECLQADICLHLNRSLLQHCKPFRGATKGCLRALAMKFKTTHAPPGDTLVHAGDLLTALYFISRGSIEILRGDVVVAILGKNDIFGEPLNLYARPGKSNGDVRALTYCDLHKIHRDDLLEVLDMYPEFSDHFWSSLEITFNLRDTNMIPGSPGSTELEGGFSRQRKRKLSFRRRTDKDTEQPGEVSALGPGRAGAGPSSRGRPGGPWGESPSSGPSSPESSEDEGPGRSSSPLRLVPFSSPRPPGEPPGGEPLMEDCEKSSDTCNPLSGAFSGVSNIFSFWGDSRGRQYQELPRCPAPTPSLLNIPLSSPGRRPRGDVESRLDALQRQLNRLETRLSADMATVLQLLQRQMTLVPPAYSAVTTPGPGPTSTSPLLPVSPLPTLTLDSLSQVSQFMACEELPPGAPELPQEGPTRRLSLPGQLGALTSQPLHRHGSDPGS
As to `O=[N+]([O-])c1ccc(Cl)cc1NCCCN1CCOCC1`, the “hERG current change (%, negative = inhibition) at 10uM” value is on record as 0.725%.

In the case of `Cn1c(=O)c2c(nc(Br)n2CCCc2ccccc2)n(C)c1=O`, the “hERG current change (%, negative = inhibition) at 10uM” value is -9.05%.

For the compound `COc1ccc(-n2cnnc2SCC(=O)c2cc(C)n(Cc3cccs3)c2C)cc1`, the “hERG current change (%, negative = inhibition) at 10uM” value is recorded as -73.5%.

With `CCOc1ccc(N2C(=O)CC(N)C2=O)cc1` (stereo not shown), the “hERG current change (%, negative = inhibition) at 10uM” value amounted to 1.65%.

On to `O=C(c1ccc(OC2CCN(CCc3ccccc3)CC2)cc1)N1CCCC(CO)C1` (stereo not shown), for which the “hERG current change (%, negative = inhibition) at 10uM” value is -12.4%.

Take `O=C(OCc1cc(-c2ccccc2)no1)c1ccc2ccccc2n1`: the “hERG current change (%, negative = inhibition) at 10uM” value is 12.2%.

As to `CC1=C/C(=N\NC(=O)c2ccccc2)CC1`, the “hERG current change (%, negative = inhibition) at 10uM” value was -53.1%.

With `CC(=O)c1ccc(Nc2cc(C)nc3c(C)cc(C)cc23)cc1`, the “hERG current change (%, negative = inhibition) at 10uM” value is recorded as -45.7%.

For the compound `O=C(Cn1cc[n+](CC(=O)c2ccc(Cl)cc2Cl)c1)c1ccc(Cl)cc1Cl.[Br-]`, the “hERG current change (%, negative = inhibition) at 10uM” value is -61.5%.

Regarding `CCOc1cc(-c2cn(S(=O)(=O)c3cccc4nsnc34)nc2N)cc(OCC)c1OCC`, the “hERG current change (%, negative = inhibition) at 10uM” value is given as 0.719%.

As for `Cc1ccc(S(=O)(=O)NC(CC(C)C)C(=O)N2CCN(C/C=C/c3ccccc3)CC2)cc1` (stereo not shown), the “hERG current change (%, negative = inhibition) at 10uM” value is on record as -21.3%.

For `CCN(CC)c1ccc(NC(=O)CCc2nnc3ccc(N4CCCCC4)nn23)c(C)c1`, the “hERG current change (%, negative = inhibition) at 10uM” value is listed as -12.8%.

On to `CCOCCCn1cnc2c(c1=O)c1nc3ccccc3nc1n2-c1ccccc1`, for which the “hERG current change (%, negative = inhibition) at 10uM” value is recorded as -30.6%.

`O=C(CSC1=NCCS1)Nc1ccc(S(=O)(=O)NC2CCCCC2)cc1`: the “hERG current change (%, negative = inhibition) at 10uM” value is -8.65%.

As to `COc1cccc(CNC(=O)c2ccc(CS(=O)(=O)Cc3ccc(C)cc3)o2)c1`, the “hERG current change (%, negative = inhibition) at 10uM” value was -12.8%.

For `CCOC(=O)C1CCN(Cc2nc3ccc([N+](=O)[O-])cc3c(=O)n2-c2ccc(OC)cc2OC)CC1`, the “hERG current change (%, negative = inhibition) at 10uM” value was -53.8%.

For `O=C(c1ccco1)N1CCN(C(=O)c2cc(-c3ccccn3)nc3ccccc23)CC1`, the “hERG current change (%, negative = inhibition) at 10uM” value is recorded as -34.8%.

As to `NC(=O)COc1ccc(Cc2ncc(C(F)(F)F)cc2Cl)cc1`, the “hERG current change (%, negative = inhibition) at 10uM” value is reported as -2.34%.

In the case of `COc1ccc(NC(=O)c2nnn(CC(=O)Nc3ccccc3OC)c2N)c(OC)c1`, the “hERG current change (%, negative = inhibition) at 10uM” value is given as 0.272%.

As for `CSCCC1NC2(C(=O)Nc3ccc(Cl)cc32)[C@@H]2C(=O)N(C3CCCC3)C(=O)[C@H]12` (stereo partly shown), the “hERG current change (%, negative = inhibition) at 10uM” value is on record as -8.3%.

As to `COc1cc(CNCCNC(=O)c2nonc2N)ccc1OCc1ccc(Cl)nc1.Cl`, the “hERG current change (%, negative = inhibition) at 10uM” value was -56.4%.

Regarding `CCOC(=O)c1csc(NC(=O)c2ccccc2)n1`, the “hERG current change (%, negative = inhibition) at 10uM” value is -8.86%.

As for `O=C(Nc1nccs1)c1cc2c(s1)-c1ccccc1OC2`, the “hERG current change (%, negative = inhibition) at 10uM” value was found to be 16.2%.

Take `CC1Cc2ccccc2N1CC(=O)NC(c1ccccc1)c1ccccc1.O=C(O)C(=O)O` (stereo not shown): the “hERG current change (%, negative = inhibition) at 10uM” value was 19.1%.

As to `CN(C)S(=O)(=O)c1cccc(-c2nn(-c3ccccc3)cc2/C=C2\SC(=S)NC2=O)c1`, the “hERG current change (%, negative = inhibition) at 10uM” value is 20.1%.

As for `COc1ccccc1-c1nnc2sc(-c3ccc(N(C)C)cc3)nn12`, the “hERG current change (%, negative = inhibition) at 10uM” value is -11%.

`CCc1ccc(OCC(=O)N2CCN(Cc3ccc4c(c3)OCO4)CC2)cc1`: the “hERG current change (%, negative = inhibition) at 10uM” value is listed as -15.9%.

In the case of `COC(=O)COc1ccc(C2Nc3c(Cl)ccc(C(=O)O)c3C3C=CCC32)cc1` (stereo not shown), the “hERG current change (%, negative = inhibition) at 10uM” value is reported as 12.9%.

Consider `N/C(Cc1ccc([N+](=O)[O-])cc1)=N\OC(=O)c1ccccc1Br`, for which the “hERG current change (%, negative = inhibition) at 10uM” value was -57.7%.

Turning to `O=C(Nc1cc2c3c(c1)CC(=O)N3CCC2)c1ccccc1F`, the “hERG current change (%, negative = inhibition) at 10uM” value is 0.297%.

Take `Cc1nn(C(C)C(=O)Nc2sc3c(c2C#N)CCCC3)c(C)c1[N+](=O)[O-]` (stereo not shown): the “hERG current change (%, negative = inhibition) at 10uM” value is 12.1%.

Take `Cc1cc(C)nc(-n2nc(C)cc2NC(=O)CNC(C)c2ccccc2)n1` (stereo not shown): the “hERG current change (%, negative = inhibition) at 10uM” value was -62.2%.

Consider `CCOc1ccc(CNC(=O)c2ccc(Sc3ccc(C)cc3)c(NC(C)=O)c2)cc1`, for which the “hERG current change (%, negative = inhibition) at 10uM” value was -4.85%.

With `CC1CCN(c2ccc3c(c2)S(=O)(=O)c2ccccc2C3=O)CC1`, the “hERG current change (%, negative = inhibition) at 10uM” value amounted to 7.82%.

`COc1ccc(NC(=O)CN(C)C(=O)c2cc(S(=O)(=O)N(C)C)ccc2N2CCCC2)cc1`: the “hERG current change (%, negative = inhibition) at 10uM” value was -13.8%.

Regarding `[N-]=[N+]=CC(=O)CNC(=O)[C@@H](Cc1ccccc1)N1C(=O)c2ccccc2C1=O`, the “hERG current change (%, negative = inhibition) at 10uM” value came to 6.66%.

In the case of `Cc1ccc(C(=O)N2CCN(c3ccc(NC(=O)Cc4ccccc4)cc3)CC2)cc1`, the “hERG current change (%, negative = inhibition) at 10uM” value was -71.5%.

On to `CSc1ccc(/C=N/NC(=O)CN2CCN(Cc3ccccc3)CC2)cc1`, for which the “hERG current change (%, negative = inhibition) at 10uM” value is on record as -74.6%.

On to `Cc1ccccc1C(=O)c1cccn1CC(=O)NCCN1CCN(c2cccc(C)c2C)CC1`, for which the “hERG current change (%, negative = inhibition) at 10uM” value is on record as -69.5%.

`COc1ccc(C2c3c(ncn(CCN4CCOCC4)c3=N)Oc3ccc4ccccc4c32)cc1` (stereo not shown): the “hERG current change (%, negative = inhibition) at 10uM” value is -47.2%.

With `CCc1ccc2c(c1)Sc1ccccc1CC2N1CCN(C)CC1.CS(=O)(=O)O.O` (stereo not shown), the “hERG current change (%, negative = inhibition) at 10uM” value is -69%.

In the case of `O=C(COc1ccccc1)N1CCN(c2ccccc2)CC1`, the “hERG current change (%, negative = inhibition) at 10uM” value is given as -3.1%.

As to `Cc1ccc(N2CC(NC(=O)C(=O)c3c(C)[nH]c4ccccc34)CC2=O)cc1C` (stereo not shown), the “hERG current change (%, negative = inhibition) at 10uM” value was -10.1%.
